Test results as given in the supplement of paper PMC11417369.
The full ranking holds about 25,000 sequences; the median of “ln(normalized median fluorescence intensity)” is about 9.3, and the highest 2% start at about 10. Shown is part of a subset that was picked to be rich in the highest values.

Test system: PF3D7_0420300 AP2 domain 1 (GST-tagged)
Assay: gcPBM binding intensity (ln(normalized median fluorescence intensity)); higher = stronger DNA binding
How it was run: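 An Agilent 4 × 180k array of primer-extended double-stranded 36-bp intergenic genomic probes, with negative controls, was incubated for 1 h with GST-tagged P. falciparum DNA-binding domains expressed in E. coli. Alexa488 anti-GST antibody detected bound protein, scanned at 488 nm. Binding intensity is the highest Masliner-normalised natural-log median intensity across replicate spots of either probe orientation.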

Row | Sequence | gcPBM binding intensity (ln)
1 | ACATATACAAGACACACACACAACGTTTTAATAAAT [CACACA_site7017] | 10.2
2 | AAAAAAAAAAAAAACACACATACATACATACATATA [CACACA_site4121] | 9.74
3 | TATATATACATATACACACACACACCGATATATATA [CACACA_site8706] | 10.2
4 | AATATAAAAATATAAAAACACACGTAAAAAAATTTA [CACACA_site3399] | 9.73
5 | TTTTTTTTCTATGTGGTGCACATTATTTTTTTTTTT | 9.41
6 | ATCGTTATATAATGTTGTACTTGTTATATATATATA [XGTACX_site7582] | 9.7
7 | AAGCACAAAAAATACACACACAAAAAATAAAAAAAG [CACACA_site1840] | 10.1
8 | GATGTATTCATACATGCACACGTACATATTTAAATA [CACACA_site9299] | 9.34
9 | AAAAAAAACGGACACACACACATTCAATATAAAACA [CACACA_site4189] | 10.2
10 | ATAATATATATATTTTGTACACATGAAAAGGAGGAT [XGTACX_site5034] | 9.52
11 | ATTATGCACAGACACACACACACACTACTAAAAAAT [CACACA_site7252] | 10.1
12 | TAAAAGTTGAAGCACACACACAAAAGAAATACAATA [CACACA_site6649] | 10.1
13 | TAACACATAAATAAATATATACATATATATAAAATA [CACACA_negctrl_site375] | 9.36
14 | TGAATATTCATGTGTGTGCGCATGTTGTTAGACCAT [GTGCAC_site9869] | 9.69
15 | ACCTATTTCAAACACACACACACACCCACAAACATA [CACACA_site977] | 10.4
16 | TATACAATCTATATAACACACATATTTATATAAAAT [CACACA_site1797] | 9.46
17 | TACAGACAGAAATGCACACACATATTTATATTTATA [CACACA_site7139] | 9.75
18 | CAAAATAATATATATACACACACACCGATATATATA [CACACA_site8082] | 10.2
19 | TAGTAGTTATCACTAACATGCAATAATATTATTTAA [TGCATGCA_site161] | 9.08
20 | TACATACATAAACACACACACACATATATATATATA [CACACA_site8953] | 10.1
21 | AACACCCACAGACACACACACAAAAATGATTAAAAA [CACACA_site2433] | 9.83
22 | ATAAATAAGATACGTACACACATATACAAAATATAC [CACACA_site3661] | 9.95
23 | TTAACAAAGAAACACACACACACACCCAAAAAAAAA [CACACA_site516] | 10.2

Row | Sequence | gcPBM binding intensity (ln)
24 | AAAAATAAAAATTGCACACTAAAAAATTACGCACGA [CACACA_site3418] | 9.59
25 | AAATTATAAATAATTTGTACATAAAAATTGGTAAAG [XGTACX_site5197] | 9.07
26 | ATAATTAACAAATACACACACACACCCAGACAAAAA [CACACA_site4445] | 10.2
27 | AGGAATATCGAAAACTGTACTTGTATGTTTCATAAA [XGTACX_site6143] | 9.02
28 | TACATAAATACATACATACACACATATATATATATA [CACACA_site2105] | 9.56
29 | CACCCACCCAGACACACACACACAAAAAAAAAAAGA [CACACA_site499] | 10.1
30 | ATTTATTAAAAGAAATGTACAGAAAATGTTTGGAAT [XGTACX_site7187] | 9.26
31 | TATAAACACCCATATAAACACACATACATACATACA [CACACA_site8791] | 9.58
32 | TAATGATTATATGACTGTACATTTGTAGGTATAATT [XGTACX_site3373] | 9.18
33 | AACAAATACGAACACACACACACACTAAAAAAAAAA [CACACA_site6386] | 10.2
34 | TATAGAAGCATTCACACACACACATACATACACATA [CACACA_site1466] | 10.2
35 | AACAAAAAAACAAACACACACACACGCATATTTATA [CACACA_site7680] | 10.2
36 | ATATAAATTCAAATTACACACATTTATTTTTTTTAC [CACACA_site53] | 9.44
37 | TATATATATATATTATGTACTCATTTATTATCTTTT [XGTACX_site8051] | 9.36
38 | CATAAATACAGATATACACACATATATATATATATA [CACACA_site4528] | 9.45
39 | TATATATTATTTAAAACACACAAAAAAAAAAATTAT [CACACA_site89] | 9.59
40 | TATAAACATTATAAATGTACAAATATATATATATAT [XGTACX_site3218] | 9.28
41 | AATCTAATATAATGCACACATAAAAAAAAATCAAAC [CACACA_site3633] | 9.8
42 | ATAAAAATAAAAAGTGTGCACACAAAAATATATATA [GTGCAC_site9931] | 9.9
43 | AAAAAAAAAAAAAAAAGGGGGGGAGGGATTGAAAAA [CACACA_negctrl_site193] | 10
44 | GGTGGTAAAAAACCTGCATGTCGAAATATTAAATAC [TGCATGCA_site33] | 9.25
45 | ATAATATGAAAACACACACACACACTAGAAAAAAAA [CACACA_site5153] | 10.3
46 | AAAAAAAAAAAACACACACACACATACCCATACATA [CACACA_site5575] | 10.1

Row | Sequence | gcPBM binding intensity (ln)
47 | TTATCCTTGTAACAATGTACACATTATTTAATACTT [XGTACX_site1830] | 9.29
48 | TTTAACAACTATTTCTGTACACATTTTTATATAATT [XGTACX_site4917] | 9.47
49 | AAAAAAAAAAAAAACACACACATACAGACAAAAATG [CACACA_site83] | 10.1
50 | ACATATTATAGGAATACACACAAAAACTTATCGGTA [CACACA_site7587] | 9.87
51 | TATATTGCCCTTCACACACACACATATATATATATA [CACACA_site2492] | 10.3
52 | AGCTATTAATTTATTACATGCAAGATTAAAAGACTA [TGCATGCA_site281] | 8.99
53 | TATATATATATATATACACACATATATATAAATATA [CACACA_site2035] | 9.2
54 | AGATACTTTCCTCAAACACACAAAACTATACAACAA [CACACA_site1474] | 9.45
55 | AAAAAAAACGGACACACACACATACAAAATATATAT [CACACA_site4910] | 10.2
56 | TATCTTATGTCTGAAAGTACAAATTTTTTTCTACTT [XGTACX_site2208] | 9.09
57 | TATATACAAAAAATATGTACATATATATATATATAT [XGTACX_site3497] | 9.21
58 | TAGATACATAAACACACACACACATACATATATACA [CACACA_site9139] | 10.3
59 | TATATAAAAAATTCAATACACACCATATATAAATAT [CACACA_site3987] | 9.66
60 | AGCATCATTTTACACACATGCAAATGTAAAATAGGA [TGCATGCA_site460] | 9.43
61 | CATACATACAGACACACACACATATATATATATATA [CACACA_site2920] | 9.91
62 | TATATATATATTGAAGTGCAAAATACTGTACGTAAT | 9.4
63 | TAAACACCCATATAAACACACATACATACATACATA [CACACA_site5383] | 9.7
64 | AGATAAAAAAAGTACACACACACATATATATATATA [CACACA_site3072] | 9.82
65 | AAAAAAAACGAACACACACACATTCAATATAAAACA [CACACA_site6170] | 10.2
66 | ATATTAAAAATATATACACACATATATATAAATATA [CACACA_site2257] | 9.37
67 | TATATATAGAAACACACACACATATATATATATATA [CACACA_site773] | 9.74
68 | TTTATAACATTTAAGAGTACAAAAAAATAAATAAAT [XGTACX_site1264] | 9.37
69 | GAACGAAACTTTCTTACACACATTGAAATTTTTTTC [CACACA_site1779] | 9.62

Row | Sequence | gcPBM binding intensity (ln)
70 | GTTCATAAATTAAACACACACACACCCCTGGATACC [CACACA_site3331] | 10.2
71 | TTTACTTTCCCAAGTTGTACTGCTTCTAAGCTTTTT [XGTACX_site2708] | 9.21
72 | ATATATATAAAACACACACACACATGGTTTAAAACT [CACACA_site4219] | 10.2
73 | AACACGCGCGGACACACACACACACCCACATATATA [CACACA_site5252] | 10.4
74 | AGCAAATCAGATAGTAGTACATTTAAATTAGACTTT [XGTACX_site4172] | 9.19
75 | AAAAAAAAAAAAAAGACACACATATATATATATATA [CACACA_site633] | 9.15
76 | AAAAAAAAAAAGAAGGGTACATATTATATATAATAT [XGTACX_site6204] | 9.43
77 | AAAATTCTTCGGGGGAGTACAAGGATATTCTACGTT [XGTACX_site3974] | 9.53
78 | TTAAAACCAAAACACAGTACATATATATATATATAT [XGTACX_site5668] | 9.4
79 | TTTTATGAAAAGTATTGTACGTATAATTTATATGTA [XGTACX_site1639] | 9.04
80 | AAAAAAAAAGATCACACACACATAAATATAAACAAA [CACACA_site5285] | 10.2
81 | AGTATACGCAGACACACACACACATATATATATATA [CACACA_site1735] | 9.98
82 | AATATAAACAAACACACACACATATATATATATATT [CACACA_site5592] | 10.1
83 | TACACTTTTTTTTGTACACACTAAAAAGATTAACAA [CACACA_site6037] | 9.07
84 | TATATATATATGTGTAGTACAACAAATATGAAAAAT [XGTACX_site4059] | 9.54
85 | AACATAAAAAAAATATGTACATATATAATATATATA [XGTACX_site3764] | 9.29
86 | TAAAGAAATAAATACATACACACATATATATATATA [CACACA_site3363] | 9.46
87 | CATACATACAAACACACACACATATATATATATATA [CACACA_site43] | 9.86
88 | AAAAATTTGGCATACACACACACACGCACACGCACA [CACACA_site6422] | 10.2
89 | GTTACACCAACAAACACACACACACCGACACCCAAA [CACACA_site5361] | 10.1
